# Source: PubChem BioAssay
# TEAD-YAP inh – TEAD-YAP interaction inhibition | actives 1.4% (n = 640,000) | AID 1259422 | inhibition, % at 9.12 µM | HEK-TIYL cells, TEAD-Gal4/YAP UAS-luciferase luminescence; in the data active means inhibition above about 32%;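 further: 0% = median of test compound wells and 100% = reference inhibitor wells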
# MITF inh – blocks human microphthalmia-associated transcription factor; actives 0.91% (n = 650,000); AlphaScreen MITF homodimerization, bead proximity signal; inhibition, % at 2.6 µM; AID 1259374; in the data active means inhibition above about 50%;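 further: 0% = vehicle wells with protein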
# Target sequence (O75030 whole entry, looked up): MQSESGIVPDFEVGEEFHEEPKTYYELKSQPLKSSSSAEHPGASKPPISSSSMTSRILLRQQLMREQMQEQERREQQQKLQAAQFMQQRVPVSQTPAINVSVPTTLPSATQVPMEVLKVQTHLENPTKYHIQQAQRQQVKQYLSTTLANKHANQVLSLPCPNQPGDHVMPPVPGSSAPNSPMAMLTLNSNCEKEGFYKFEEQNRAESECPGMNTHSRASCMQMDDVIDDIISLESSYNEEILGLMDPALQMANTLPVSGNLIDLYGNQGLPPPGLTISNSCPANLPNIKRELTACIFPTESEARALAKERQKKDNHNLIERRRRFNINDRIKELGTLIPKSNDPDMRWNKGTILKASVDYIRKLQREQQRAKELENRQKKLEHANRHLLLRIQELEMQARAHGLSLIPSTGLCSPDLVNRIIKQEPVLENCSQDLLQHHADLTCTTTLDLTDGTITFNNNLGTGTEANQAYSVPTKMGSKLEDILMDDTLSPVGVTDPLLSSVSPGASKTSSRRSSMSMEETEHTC
# FBW7 activator – human FBW7 E3 ligase activation, primary screen; Q969H0; AlphaScreen FBW7–phospho-cyclin E peptide binding, activator screen; normalized activity (activation), % at 26.1 µM; actives 0.13% (n = 650,000); in the data active means normalized activity above about 1.9%;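 further: purified mutant Fbw7 with reduced substrate affinity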
# GPR151 ag – human GPR151 activation. Q8TDV0. PathHunter beta-arrestin GPR151 cells, luminescence. activation, % at 11.2 µM. actives 1% (n = 650,000). AID 1508602; in the data active means activation above about 4.9%;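 further: 0% = median of compound wells and 100% = cells with positive control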
# MITF confirm – human MITF inhibition, confirmation | AlphaScreen MITF homodimerization, biotin/His-MITF beads | inhibition, % at 2.6 µM | shares compounds with MITF inh | AID 1259372 | actives 16% (n = 4,700);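 active means inhibition above a cutoff derived from the DMSO control wells, cut at about 28% in these data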;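 further: 0% = MITF dimer wells with DMSO only; inhibitors lower the bead chemiluminescence by keeping MITF from dimerizing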
# AS interf DR – counter-screen: compounds optically interfering with AlphaScreen; shares compounds with MITF inh; AlphaScreen optical interference counterscreen, cell-free; IC50, µM; actives 6% (n = 480); call rule not given here
# AlphaScreen intf2 – AlphaScreen optical interference, counter-screen | shares compounds with MITF inh | LysRS AlphaScreen counterscreen, signal interference, triplicate | inhibition, % at 2.6 µM | actives 7.6% (n = 4,700) | AID 1259376;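 active means inhibition above a cutoff derived from the DMSO control wells, cut at about 30% in these data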
# Active calls of the source: *; / = not tested or not shown. This is a sample that favours compounds with a hit; in the whole collection about 3.5% have one here.
SMILES,TEAD-YAP inh,MITF inh,FBW7 activator,GPR151 ag,MITF confirm,AlphaScreen intf2,others
COc1ccc(OC)c(CN2CCN(Cc3ccccc3F)CC2)c1,-6,77*,0,2,-4,-2,
OCCN1CCN(Cc2ccc(-c3ccccc3)cc2)CC1,-6,61*,0,1,17,4,
CCOc1ccc(N(CC(=O)NC2CCCC2)C(=O)CCC(=O)Nc2cc(C)on2)cc1,0,-11,1,1,/,/,
Fc1ccccc1N1CCN(Cc2ccccn2)CC1,-11,56*,0,-1,-1,10,
O=[N+]([O-])c1ccc(N2CCN(CCOCCO)CC2)c([N+](=O)[O-])c1,-2,56*,0,-1,-5,-3,
Cc1cc(=O)oc2cc(OCC(=O)N3CCCCCC3)c([N+](=O)[O-])cc12,14,20,1,-2,/,/,
O=C(NCCN1CCOCC1)C1CCN(Cc2ccc(Cl)c(Cl)c2)CC1,-2,69*,1,-1,-5,-1,
O=C(c1ccccc1)c1ccc(N2CCN(C(=O)c3ccc(F)c(F)c3)CC2)c(F)c1,-9,-6,0,1,/,/,
COc1cc(CN2CCC(N3CCN(C)CC3)CC2)cc(OC)c1OC,-1,87*,0,0,-14,-5,
O=c1oc2c(Br)cc(Br)c(O)c2s1,-11,8,-1,1,/,/,
CS(=O)(=O)c1ccc(N2CCN(S(=O)(=O)c3cccs3)CC2)c(F)c1,-7,7,0,2,/,/,
O=C(/C=C/c1ccco1)NCc1cccc(CNC(=O)/C=C/c2ccco2)c1,4,74*,0,2,82*,16,AS interf DR=>6.5
Cc1cc(/C=C(\C#N)c2nc3ccccc3[nH]2)c(C)n1-c1ccc(F)cc1,71*,-5,0,-1,/,/,
Cc1cc(OC(=O)c2cccc([N+](=O)[O-])c2)ccc1N1C(=O)CCC1=O,-2,70*,0,0,3,9,
CCN(CCN(C)C)Cc1ccc(F)cc1F,1,60*,0,0,-6,-2,
COC(=O)c1ccccc1NS(=O)(=O)c1ccc2[nH]c(=O)c(=O)[nH]c2c1,-3,68*,0,0,-1,1,
COCCNCCOc1ccc(C(C)C)c(C)c1,5,60*,0,-2,11,12,
COc1cc(C(=O)/C=C/Nc2cccc(F)c2)cc(OC)c1OC,28,-2,0,2,/,/,
COc1ccc(S(=O)(=O)N2CCC(N3CCN(Cc4ccccc4)CC3)CC2)cc1,7,78*,0,0,-2,0,
O=S(=O)(/C=C/c1ccccc1)N1CCN(CC(O)COc2ccccc2F)CC1 (centres undefined),2,60*,0,-1,2,8,
CCOC(=O)C1CCN(C(=O)c2ccc(N3CC4CC(C3)c3cccc(=O)n3C4)c(NC(=O)c3ccncc3)c2)CC1 (centres undefined),-19,13,0,-2,/,/,
CCN1CCN(CCNC(=O)CCCN2C(=S)NC(C)(C)CC2C)CC1 (centres undefined),8,71*,0,1,5,6,
CCN1C(=O)/C(=C\c2c(Cl)cccc2Cl)C(C(=O)OC)=C1C,-7,14,0,-2,/,/,
COc1ccc(C(=O)Oc2ccc(NC(=O)Cc3nn(C)c(=O)c4ccccc34)cc2)cc1,-4,-7,0,0,/,/,
CC(=O)C1=C(C)NC(SCC(=O)c2ccccc2)=C(C#N)C1c1ccco1 (centres undefined),-19,14,1,-1,/,/,
SMILES,TEAD-YAP inh,MITF inh,FBW7 activator,GPR151 ag,MITF confirm,AlphaScreen intf2,others
CNC(=O)COc1cc(-c2cn[nH]c2)ccc1NC(=O)C1COc2ccc(OC)cc2C1 (centres undefined),-1,66*,1,1,52*,20,AS interf DR=>6.5
O=[N+]([O-])c1ccc(N2N=C(c3ccccc3)CC2c2ccccc2)cc1 (centres undefined),-3,-1,0,-1,/,/,
Nc1n[nH]c(CC(=O)N(Cc2ccccc2)C2(C(=O)Nc3ccccc3)CCCCC2)n1,-2,70*,0,0,109*,101*,
CCCCNCCOCCOc1ccc(Br)cc1C,0,72*,0,1,2,8,
CC(=O)Nc1nc(-c2ccc(F)cc2)cs1,-34,5,0,3,/,/,
Cc1ccc(NS(=O)(=O)c2cccc(C(=O)NNC(=O)NC3CCCCC3)c2)c(C)c1,-1,71*,0,2,4,13,
COc1ccc(OC)c(NC(=O)c2cc3ccc(O)cc3oc2=Nc2ccc(C(=O)O)cc2)c1,6,55*,0,0,79*,-15,AS interf DR=>5.5
Cc1cc(OCCN2CCN(C)CC2)ccc1[N+](=O)[O-],-32,56*,0,-2,6,11,
O=C(Nc1ccccc1NC(=O)c1ccccn1)Nc1c(F)cccc1F,-25,17,-1,1,/,/,
Cc1ccnc(NC(c2ccc(C(C)C)cc2)c2ccc3cccnc3c2O)c1 (centres undefined),53*,4,0,0,/,/,
CN1C=CC(=C2C(=O)c3ccccc3C2=O)C=C1,5,4,0,-5,/,/,
COC1(OC)N=C(N)C2(C#N)C(c3ccc(C)cc3)C12C#N (centres undefined),5,55*,0,0,-2,6,
Cc1csc(-c2cc3ccccc3oc2=O)n1,-25,67*,0,-7,13,10,
CCOC(=O)c1c(-c2ccc(C)c(C)c2)csc1NC(=O)CN1CCN(C)CC1,9,90*,0,0,-3,5,
CC(=O)c1ccccc1OCCCCN1CCN(C)CC1,2,82*,0,2,-5,-7,
C/C=C/c1ccc(OCCCCN2CCNCC2)c(OC)c1,-11,59*,0,0,6,1,
CSc1ccccc1NC(=O)c1cnn2c(C(F)(F)F)cc(-c3cccs3)nc12,3,75*,1,-1,9,-1,
CN(C)CCN(Cc1ccccc1)Cc1ccc([N+](=O)[O-])cc1,-8,66*,0,0,5,2,
Cc1ccc(C(=O)Nc2ccc([N+](=O)[O-])cn2)o1,-32,80*,0,-4,69*,-9,AS interf DR=>6.5
Cc1ccc(C)c(C(=O)Nc2ccccc2F)c1,-4,84*,0,-1,14,7,
COc1ccc(S(=O)(=O)CCC(=O)Nc2nc3ccc(OC)cc3s2)cc1,-19,54*,0,1,28*,-4,
NC(=O)CSc1ccc(C(N)=O)cc1[N+](=O)[O-],-6,64*,0,0,39*,-4,AS interf DR=>7.1
O=C(Nc1cccc(NC(=O)c2cc(Br)ccc2Cl)c1)c1ccccc1Cl,12,4,0,1,/,/,
COC(=O)c1cnc(N2CCCCCC2)c2ccccc12,-19,3,0,-1,/,/,
COc1ccc(COCC(O)CNCCCn2ccnc2)cc1 (centres undefined),-1,83*,0,-4,8,-10,
COc1ccc(C(=O)Nc2nc(-c3ccc([N+](=O)[O-])cc3)cs2)c(OC)c1,0,14,0,0,/,/,
CCCCCSc1nc2sc3c(c2c(=O)n1-c1ccc(C)cc1)CCC3,-2,15,0,0,/,/,
CC(NCc1ccccc1)C1COc2ccccc2O1 (centres undefined),-7,58*,0,0,-4,-5,
CCCNc1nc(-c2ccc(OC)cc2)nc2c1ncn2-c1ccsc1,6,-2,0,0,/,/,
